Legend:
Experiment in all cases: DAPPL (digital affinity profiling via proximity ligation, sequencing); 10 mM Tris-HCl pH 7.5, 50 mM NaCl, 1 mM DTT, 4% glycerol, room temperature, 30 min; GST-TFs on glutathione beads, 16-mer random dsDNA library, 0.1% formaldehyde crosslink after washing; high values mean tight binding
HSF1 = HSF1 (Homo sapiens, UniProt Q00613 1-529); conditions: protein: recombinant; tags: N-terminal GST; chain copies: 3; dsDNA, one strand shown
Procedure, shortened: (§1)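 Binding signal is each hexamer's read frequency for a factor divided by its frequency in the tag-only sample. The factors were GST-fused human transcription factors from yeast, captured on glutathione beads, DNA-barcoded and pooled with that sample. Pools were incubated with 200 nmole of a random double-stranded 16-mer DNA library in Tris/NaCl/DTT/glycerol buffer at room temperature for 30 min, then washed, crosslinked with 0.1% formaldehyde, proximity-ligated with BsaI/T4 ligase (1 h, 37 °C), PCR-amplified and sequenced on an Illumina NextSeq500.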

SPIC = biological target: T1, SPIC (Homo sapiens, UniProt Q8N5J4 1-248); conditions: protein: recombinant; tags: N-terminal GST; dsDNA, one strand shown
T1 sequence: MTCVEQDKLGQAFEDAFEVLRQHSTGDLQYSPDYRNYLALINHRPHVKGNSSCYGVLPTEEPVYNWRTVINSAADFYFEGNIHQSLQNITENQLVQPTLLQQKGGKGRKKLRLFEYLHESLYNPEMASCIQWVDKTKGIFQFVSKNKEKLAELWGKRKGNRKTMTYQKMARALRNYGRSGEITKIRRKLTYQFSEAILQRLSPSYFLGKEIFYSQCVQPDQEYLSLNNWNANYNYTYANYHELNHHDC
Procedure, shortened: as §1

CRX = CRX (Homo sapiens, UniProt O43186 1-299); conditions: protein: recombinant; tags: N-terminal GST; dsDNA, one strand shown
Sequence of CRX (O43186 whole entry): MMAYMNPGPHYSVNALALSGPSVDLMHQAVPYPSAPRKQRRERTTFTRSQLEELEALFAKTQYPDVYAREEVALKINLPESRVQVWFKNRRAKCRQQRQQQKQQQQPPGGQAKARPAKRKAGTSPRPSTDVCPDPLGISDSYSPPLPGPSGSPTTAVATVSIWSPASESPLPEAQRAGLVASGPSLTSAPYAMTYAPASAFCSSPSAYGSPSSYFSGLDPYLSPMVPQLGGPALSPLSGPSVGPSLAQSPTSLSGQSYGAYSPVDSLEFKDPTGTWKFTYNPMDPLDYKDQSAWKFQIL
Procedure, shortened: as §1

ELK1 = biological target: T2, ELK1 (Homo sapiens, UniProt P19419 1-428); conditions: protein: recombinant; tags: N-terminal GST; dsDNA, one strand shown
T2 sequence: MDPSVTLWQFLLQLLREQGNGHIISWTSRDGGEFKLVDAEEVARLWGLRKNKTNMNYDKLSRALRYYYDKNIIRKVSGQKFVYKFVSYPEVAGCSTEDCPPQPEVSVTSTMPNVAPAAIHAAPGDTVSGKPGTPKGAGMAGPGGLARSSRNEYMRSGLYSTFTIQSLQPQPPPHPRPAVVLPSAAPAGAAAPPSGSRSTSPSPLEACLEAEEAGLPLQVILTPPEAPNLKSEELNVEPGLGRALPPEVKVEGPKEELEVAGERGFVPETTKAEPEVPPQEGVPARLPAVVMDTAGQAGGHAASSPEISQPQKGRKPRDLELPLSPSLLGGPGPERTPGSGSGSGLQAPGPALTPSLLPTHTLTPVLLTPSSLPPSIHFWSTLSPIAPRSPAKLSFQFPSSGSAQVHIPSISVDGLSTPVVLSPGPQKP
Procedure, shortened: as §1

GABPA = biological target: T3, GABPA (Homo sapiens, UniProt Q06546 1-454); conditions: protein: recombinant; tags: N-terminal GST; dsDNA, one strand shown
T3 sequence: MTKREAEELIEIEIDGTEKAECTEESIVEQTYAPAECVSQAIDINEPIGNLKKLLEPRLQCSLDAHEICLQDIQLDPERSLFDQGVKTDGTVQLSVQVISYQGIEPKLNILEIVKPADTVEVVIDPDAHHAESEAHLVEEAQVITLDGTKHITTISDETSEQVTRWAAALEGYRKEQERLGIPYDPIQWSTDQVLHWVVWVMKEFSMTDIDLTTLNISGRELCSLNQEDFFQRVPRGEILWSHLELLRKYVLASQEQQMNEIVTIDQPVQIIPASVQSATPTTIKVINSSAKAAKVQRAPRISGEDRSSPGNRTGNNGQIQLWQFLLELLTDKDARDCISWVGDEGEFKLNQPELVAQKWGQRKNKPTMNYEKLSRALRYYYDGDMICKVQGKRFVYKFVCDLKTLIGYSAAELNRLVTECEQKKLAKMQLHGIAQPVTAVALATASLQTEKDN
Procedure, shortened: as §1

ELF1 = ELF1 (Homo sapiens, UniProt P32519 1-619); conditions: protein: recombinant; tags: N-terminal GST; dsDNA, one strand shown
Sequence of ELF1 (P32519 whole entry): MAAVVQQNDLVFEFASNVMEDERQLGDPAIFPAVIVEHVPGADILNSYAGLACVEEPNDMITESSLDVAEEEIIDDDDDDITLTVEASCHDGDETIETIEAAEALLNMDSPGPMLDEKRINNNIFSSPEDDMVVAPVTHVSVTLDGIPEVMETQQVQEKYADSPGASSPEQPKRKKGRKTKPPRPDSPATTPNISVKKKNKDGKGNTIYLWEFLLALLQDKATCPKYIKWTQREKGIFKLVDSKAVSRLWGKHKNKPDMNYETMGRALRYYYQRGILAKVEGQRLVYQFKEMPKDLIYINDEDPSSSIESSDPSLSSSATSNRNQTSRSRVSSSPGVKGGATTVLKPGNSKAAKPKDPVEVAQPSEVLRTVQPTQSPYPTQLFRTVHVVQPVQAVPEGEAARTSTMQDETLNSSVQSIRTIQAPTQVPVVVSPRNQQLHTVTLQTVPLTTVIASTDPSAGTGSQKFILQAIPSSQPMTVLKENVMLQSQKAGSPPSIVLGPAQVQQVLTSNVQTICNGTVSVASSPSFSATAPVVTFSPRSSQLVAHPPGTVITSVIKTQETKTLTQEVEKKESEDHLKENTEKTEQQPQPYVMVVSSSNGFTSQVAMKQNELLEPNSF
Procedure, shortened: as §1

ELK4 = biological target: T4, ELK4 (Homo sapiens, UniProt P28324-2 1-405); conditions: protein: recombinant; tags: N-terminal GST; dsDNA, one strand shown
T4 sequence: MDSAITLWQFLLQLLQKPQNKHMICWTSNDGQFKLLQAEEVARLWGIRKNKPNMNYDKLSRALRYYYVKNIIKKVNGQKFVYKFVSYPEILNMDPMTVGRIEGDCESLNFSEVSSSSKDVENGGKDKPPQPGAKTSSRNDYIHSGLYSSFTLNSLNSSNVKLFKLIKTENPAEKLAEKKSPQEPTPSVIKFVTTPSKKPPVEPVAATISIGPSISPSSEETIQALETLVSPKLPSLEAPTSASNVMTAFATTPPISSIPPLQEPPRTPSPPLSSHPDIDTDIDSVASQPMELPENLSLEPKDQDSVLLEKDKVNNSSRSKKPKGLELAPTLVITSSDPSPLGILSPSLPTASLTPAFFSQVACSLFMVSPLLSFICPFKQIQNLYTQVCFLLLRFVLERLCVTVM
Procedure, shortened: as §1

ETV1 = ETV1 (Homo sapiens, UniProt P50549 1-477); conditions: protein: recombinant; tags: N-terminal GST; dsDNA, one strand shown
Sequence of ETV1 (P50549 whole entry): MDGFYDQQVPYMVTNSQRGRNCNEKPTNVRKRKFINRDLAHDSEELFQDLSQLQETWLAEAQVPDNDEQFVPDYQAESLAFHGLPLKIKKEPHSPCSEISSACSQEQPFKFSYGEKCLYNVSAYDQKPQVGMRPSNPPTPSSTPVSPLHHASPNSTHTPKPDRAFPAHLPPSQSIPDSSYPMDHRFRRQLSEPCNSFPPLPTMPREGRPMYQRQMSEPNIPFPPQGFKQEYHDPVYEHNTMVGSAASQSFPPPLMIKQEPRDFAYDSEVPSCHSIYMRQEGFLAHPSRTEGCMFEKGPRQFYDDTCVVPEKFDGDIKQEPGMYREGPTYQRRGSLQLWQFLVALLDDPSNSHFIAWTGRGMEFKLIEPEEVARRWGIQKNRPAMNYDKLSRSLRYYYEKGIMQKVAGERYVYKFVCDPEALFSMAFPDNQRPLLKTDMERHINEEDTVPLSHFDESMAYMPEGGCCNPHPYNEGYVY
Procedure, shortened: as §1

ETV3L = biological target: T5, ETV3L (Homo sapiens, UniProt Q6ZN32 1-361); conditions: protein: recombinant; tags: N-terminal GST; dsDNA, one strand shown
T5 sequence: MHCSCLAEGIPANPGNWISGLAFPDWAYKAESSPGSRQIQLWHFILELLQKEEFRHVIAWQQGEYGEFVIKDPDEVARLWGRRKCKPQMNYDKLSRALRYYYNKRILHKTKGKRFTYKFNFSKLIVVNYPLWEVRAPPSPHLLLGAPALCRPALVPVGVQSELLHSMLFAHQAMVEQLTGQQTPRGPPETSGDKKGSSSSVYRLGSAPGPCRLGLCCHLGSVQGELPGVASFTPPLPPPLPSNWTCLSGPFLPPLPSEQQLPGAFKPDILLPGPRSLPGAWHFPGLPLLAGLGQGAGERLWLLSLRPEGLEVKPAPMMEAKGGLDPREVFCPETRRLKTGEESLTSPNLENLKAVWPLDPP
Procedure, shortened: as §1

SPDEF = biological target: T6, SPDEF (Homo sapiens, UniProt O95238 1-335); conditions: protein: recombinant; tags: N-terminal GST; dsDNA, one strand shown
T6 sequence: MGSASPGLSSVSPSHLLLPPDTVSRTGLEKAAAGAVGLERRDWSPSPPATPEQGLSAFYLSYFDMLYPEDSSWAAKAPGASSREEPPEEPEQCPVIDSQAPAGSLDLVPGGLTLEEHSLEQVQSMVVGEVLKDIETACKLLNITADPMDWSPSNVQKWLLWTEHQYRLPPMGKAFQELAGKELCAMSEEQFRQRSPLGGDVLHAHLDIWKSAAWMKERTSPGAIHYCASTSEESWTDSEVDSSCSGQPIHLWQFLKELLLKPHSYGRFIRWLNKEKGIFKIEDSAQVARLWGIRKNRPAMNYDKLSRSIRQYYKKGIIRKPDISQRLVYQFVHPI
Procedure, shortened: as §1

ETV3 = biological target: T7, ETV3 (Homo sapiens, UniProt P41162-2 1-143); conditions: protein: recombinant; tags: N-terminal GST; dsDNA, one strand shown
T7 sequence: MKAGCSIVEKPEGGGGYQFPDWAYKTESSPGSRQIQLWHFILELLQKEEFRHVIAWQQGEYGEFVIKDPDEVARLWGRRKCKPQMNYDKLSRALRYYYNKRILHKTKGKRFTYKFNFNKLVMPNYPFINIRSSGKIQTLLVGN
Procedure, shortened: as §1

ETV6 = ETV6 (Homo sapiens, UniProt P41212 1-452); conditions: protein: recombinant; tags: N-terminal GST; dsDNA, one strand shown
Sequence of ETV6 (P41212 whole entry): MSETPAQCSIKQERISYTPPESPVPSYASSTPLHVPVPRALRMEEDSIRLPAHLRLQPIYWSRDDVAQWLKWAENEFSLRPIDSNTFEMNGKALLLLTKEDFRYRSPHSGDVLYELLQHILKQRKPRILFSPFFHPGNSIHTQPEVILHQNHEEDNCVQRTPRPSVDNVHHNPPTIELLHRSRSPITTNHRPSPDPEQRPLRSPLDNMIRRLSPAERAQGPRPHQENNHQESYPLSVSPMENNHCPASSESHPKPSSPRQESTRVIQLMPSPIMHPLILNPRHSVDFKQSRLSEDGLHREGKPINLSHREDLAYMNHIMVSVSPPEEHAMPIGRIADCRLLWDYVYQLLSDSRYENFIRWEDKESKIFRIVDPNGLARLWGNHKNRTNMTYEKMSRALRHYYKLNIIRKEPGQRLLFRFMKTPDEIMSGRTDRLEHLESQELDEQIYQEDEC
Procedure, shortened: as §1

Sequence of HSF1 (Q00613 whole entry, the tested form may be a part): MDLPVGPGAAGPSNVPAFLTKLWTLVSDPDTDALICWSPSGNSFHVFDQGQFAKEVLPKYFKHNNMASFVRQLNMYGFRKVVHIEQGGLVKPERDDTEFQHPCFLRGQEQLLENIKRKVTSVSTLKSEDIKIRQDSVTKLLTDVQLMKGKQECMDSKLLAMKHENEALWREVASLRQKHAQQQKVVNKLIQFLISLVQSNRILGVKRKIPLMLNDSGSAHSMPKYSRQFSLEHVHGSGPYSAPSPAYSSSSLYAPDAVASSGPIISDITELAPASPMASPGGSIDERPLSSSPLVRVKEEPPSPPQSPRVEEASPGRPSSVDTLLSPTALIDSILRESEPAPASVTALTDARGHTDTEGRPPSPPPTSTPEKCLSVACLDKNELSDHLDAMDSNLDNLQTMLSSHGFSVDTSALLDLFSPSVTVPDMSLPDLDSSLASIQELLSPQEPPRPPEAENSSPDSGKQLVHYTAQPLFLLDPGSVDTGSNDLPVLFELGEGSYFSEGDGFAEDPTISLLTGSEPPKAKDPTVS

Sequence: AGAACT
- binding signal (HSF1): 1.63 fold enrichment (6-mer frequency, TF over GST control)
- binding signal (SPIC): 1.03 fold enrichment (6-mer frequency, TF over GST control)
- binding signal (CRX): 1.02 fold enrichment (6-mer frequency, TF over GST control)

Sequence: GCGATC
- binding signal (ELK1): 1.08 fold enrichment (6-mer frequency, TF over GST control)
- binding signal (GABPA): 1.01 fold enrichment (6-mer frequency, TF over GST control)
- binding signal (ELF1): 1.06 fold enrichment (6-mer frequency, TF over GST control)
- binding signal (HSF1): 1.02 fold enrichment (6-mer frequency, TF over GST control)
- binding signal (ELK4): 1.13 fold enrichment (6-mer frequency, TF over GST control)
- binding signal (CRX): 1.03 fold enrichment (6-mer frequency, TF over GST control)
- binding signal (ETV1): 1.03 fold enrichment (6-mer frequency, TF over GST control)
- binding signal (ETV3L): 1.03 fold enrichment (6-mer frequency, TF over GST control)
- binding signal (SPDEF): 1.04 fold enrichment (6-mer frequency, TF over GST control)
- binding signal (ETV3): 1 fold enrichment (6-mer frequency, TF over GST control)
- binding signal (ETV6): 1 fold enrichment (6-mer frequency, TF over GST control)

Source: article PMC7862700, “An all-to-all approach to the identification of sequence-specific readers for epigenetic DNA modifications on cytosine”
